# Source: PubChem BioAssay AID504332 (National Center for Advancing Translational Sciences (NCATS), 2011)
# Among all 350,000 compounds or so, about 31,000 (8.9%) were called active. Roughly 15% stayed inconclusive and do not appear here. The full list was thinned out, with actives kept by preference. Unmarked numbers belong to inactive results. Calls follow the shape of the dose curve; as a rule, active = well fitted inhibition curve with a large enough effect; inconclusive = small, poorly fitted or top-dose-only effect; inactive = no such curve, though single readings can be large or run the other way.
# Target: Histone-lysine N-methyltransferase EHMT2 (Homo sapiens) (UniProt Q96KQ7)
# Sequence (Q96KQ7 913-1193 limits assumed): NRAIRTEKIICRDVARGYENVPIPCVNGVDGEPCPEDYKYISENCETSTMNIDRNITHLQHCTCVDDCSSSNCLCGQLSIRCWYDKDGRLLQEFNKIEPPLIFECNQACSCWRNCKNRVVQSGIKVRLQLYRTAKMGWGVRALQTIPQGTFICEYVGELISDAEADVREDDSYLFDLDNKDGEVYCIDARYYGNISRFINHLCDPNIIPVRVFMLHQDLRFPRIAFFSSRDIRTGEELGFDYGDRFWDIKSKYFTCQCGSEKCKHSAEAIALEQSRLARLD
# Experiment: qHTS Assay for Inhibitors of Histone Lysine Methyltransferase G9a; also: nearly all actives have a fitted effect of over 75% in size
# Details: G9a H3K9 monomethylation, AlphaScreen, 2 h; series mostly up to 59 µM; activity, negative = inhibition: at the top concentration
# Method in brief: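 AlphaScreen read-out: biotin-H3K9 peptide (500 nM) methylation by 20 nM enzyme with 20 uM SAM, 2 h at room temperature after 15 min compound preincubation; anti-monomethyl H3K9 antibody plus donor/acceptor beads, 10 min dark.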
# % is scaled to controls: 0 for no effect and ±100 for the full control effect; potency is read from the fitted curve at half-maximal effect.
SMILES,"activity, negative = inhibition",Potency
O=P(O)(CP(=O)(c1ccccc1)c1ccccc1)c1ccccc1O,,50.1 µM (active)
CN(C)N=Nc1ccc2nc[nH]c2c1,,1.78 µM (active)
COc1cccc(C(=O)Nc2ccc3oc(-c4ccc5ccccc5c4)nc3c2)c1,-48.7%,
O=C(O[C@@H]1[C@H](Cc2ccccc2)NS(=O)(=O)[C@H]2C[C@@H]3C=C[C@]12O3)c1ccccc1Br,6.72% [at 0.501 µM],
CCCCN=C1N/C(=C\c2ccco2)C(=O)N1c1ccccc1,,44.7 µM (active)
CCCc1nc2ccccc2c(C(=O)OCC(=O)c2ccc3c(c2)NC(=O)CO3)c1CC,16.7% [at 12.7 µM],
O=C1C(=O)N(CCCO)C(c2ccccc2)/C1=C(\O)c1ccc(Br)cc1 (stereo not given),12.3% [at 0.501 µM],
CCCCN(C(=O)C(CCSC)N1C(=O)c2ccccc2C1=O)c1c(N)n(CCC)c(=O)[nH]c1=O (stereo not given),17.2% [at 12.7 µM],
Cc1ccc(S(=O)(=O)NCCN2CCOCC2)cc1C,-19.4% [at 12.7 µM],
C=CCNC(=S)N1CCc2[nH]c3ccccc3c2C1,0.317% [at 102 µM],
O=C(CCCN1C(=O)/C(=C/c2ccco2)SC1=S)Nc1ccccc1,-21.4%,
COCCNC(=S)N/N=C/c1c(C)[nH]c2ccccc12,-8.34%,
COCC(=O)N1CCCC(C(=O)c2ccc(C(F)(F)F)cc2)C1 (stereo not given),-9.75% [at 102 µM],
COc1ccc(-c2cn3nc(N4CCCC(C(=O)NCCCOC(C)C)C4)sc3n2)cc1 (stereo not given),-36.6%,
COc1ccc(CCNC(=O)CCNS(=O)(=O)c2cc(Br)cnc2N)cc1OC,4.51%,
Cc1cccc(N2CCN(C(=O)c3cnc(N4CCCC4)nc3C)CC2)c1C,5.62% [at 12.7 µM],
CN(Cc1ccc(F)cc1)C(=O)COc1ccc2ccccc2c1,21.6% [at 102 µM],
Cc1c(NS(=O)(=O)c2ccc(Cl)cc2)c(=O)n(-c2ccccc2)n1C,9.47%,
CCO/C=C1\C(=O)N(c2ccc(OCC)cc2)C(=O)c2ccccc21,,31.6 µM (active)
CCC(=O)c1ccc(OCC(=O)N(CC)CC2COc3ccccc3O2)cc1 (stereo not given),1.74% [at 102 µM],
O=C(/C=C/c1ccco1)Nc1cccc(-c2nc3ccccc3[nH]2)c1,,25.1 µM (active)
Cc1ccc(NC(=O)c2cccc(S(=O)(=O)N3CCCc4ccccc43)c2)nc1,17.3%,
COc1cc(Cl)c(C)cc1Nc1nnc(-n2nc(C)cc2C)c2ccccc12,28%,
O=C(CSc1nnc(CNC(=O)c2ccccc2)n1-c1ccc(F)cc1)Nc1ccccc1F,-18.3%,
CN(C)[C@@H]1C(=O)C(C(N)=O)=C(O)[C@@]2(O)C(=O)C3=C(O)c4c(O)ccc(Cl)c4[C@@H](O)[C@H]3C[C@@H]12,,7.94 µM (active)

SMILES,"activity, negative = inhibition",Potency
Cc1cccc(NC(=S)NCCc2ccc(Cl)cc2)c1C,-4.68% [at 102 µM],
C/C(Cn1nnc2ccccc21)=N\OC(=O)c1cc(F)c(F)cc1Cl,4.86% [at 102 µM],
Cc1ccc(CC2C(=O)N(c3ccc(F)cc3)C(=O)C2C)cc1 (stereo not given),2.4% [at 0.501 µM],
CC1CC(C)CN(C(=O)COC(=O)c2ccc3ncsc3c2)C1 (stereo not given),-10.9% [at 12.7 µM],
COc1cc(/C=N/NC(=O)CNC(=O)c2ccncc2)ccc1OC(C)=O,15.1% [at 102 µM],
O=C(CCS(=O)(=O)c1cc(Br)cc2c1N(C(=O)C1CC1)CC2)Nc1ccc(C(F)(F)F)cc1,-24.3%,
Nc1nc(SCCOc2ccccc2)n[nH]1,1.72% [at 12.7 µM],
O=C(Nc1nc(-c2ccncc2)cs1)C1COc2ccccc2O1 (stereo not given),,2.24 µM (active)
COc1cc(NC(=O)c2nc3ccccc3nc2C)cc(OC)c1OC,-32.1%,
N#Cc1cccc(OC(=O)c2ccc3c(=O)n4c(nc3c2)CCC4)c1,-1.34% [at 0.501 µM],
Fc1ccc(Nc2nc(SCc3ccccc3Cl)nc3ccccc23)cc1,24.3%,
COc1cc(OC)c(N(C)C(=O)c2cc3c(=O)oc4ccccc4c3s2)cc1Cl,3.37%,
Cc1ccc(CNC(=O)CCc2c(C)nn(-c3ccc(N4CCCC4)nn3)c2C)cc1,18.4%,
CN1CCN(c2ccc([N+](=O)[O-])c(Sc3nc4ccccc4[nH]3)c2)CC1,,10 µM (active)
COc1ccc(C(=O)O/N=C(\N)Cc2ccc(Cl)cc2Cl)cc1OC,20.9%,
Nc1ccn(CC(=O)N2CCN(c3ccccn3)CC2)c(=O)n1,-0.804% [at 0.501 µM],
CCc1nc2cccnc2n1-c1ccc(C(=O)O)cc1,,35.5 µM (active)
CCOc1ccc(S(=O)(=O)Nc2ccc(C(=O)NCCCN3CCCC3=O)cc2)cc1,12.9%,
COc1ccc(-c2nnc(SC(C)C(=O)NC3CC3)o2)cc1 (stereo not given),3.83% [at 12.7 µM],
Cc1cc(/C=C2/SC(=O)N(CC(=O)OC(C)C)C2=O)c(C)n1C,19.4% [at 12.7 µM],
O=C(C1=C(O)C(=O)N(CCOCCO)C1c1ccccn1)c1cccs1 (stereo not given),,28.2 µM (active)
CCCCCN(C(=O)CCC(=O)OCC(=O)NC1CCC(C)CC1)c1c(N)n(CCCC)c(=O)[nH]c1=O (stereo not given),6.8% [at 0.501 µM],
C/C(=N\N)c1c(-c2ccccc2)c2cc(Br)ccc2[nH]c1=O,0.552% [at 102 µM],
CC(=O)N1CCCc2cc(S(=O)(=O)N3CCC(C(=O)NCc4ccc(F)cc4)CC3)ccc21,22.6%,
OCCN1CCN(C(=S)c2ccc(-c3ccccc3)cc2)CC1,,22.4 µM (active)

SMILES,"activity, negative = inhibition",Potency
Clc1ccc(C[n+]2cc(-c3ccccc3)n3c2CCC3)cc1,-8.96% [at 102 µM],
CN(C)c1ccc(/C=C/C(=O)c2ccc(C(C)(C)C)cc2)cc1[N+](=O)[O-],,12.6 µM (active)
CC(=O)N/C(=C\c1ccccc1)C(=O)OC(C)C(=O)N(C)c1ccccc1 (stereo not given),7.54% [at 102 µM],
C/C(=N/NC(=O)C1COc2ccccc2O1)c1ccco1 (stereo not given),0.125%,
O=C(NC1CCCCC1)N1CCc2[nH]c3ccccc3c2C1,-17%,
Cc1nnc2sc(-c3ccco3)nn12,-30.4%,
O=C(COC(=O)Cn1[nH]c(=O)c2ccccc2c1=O)Nc1ncc(Cl)cc1Cl,,56.2 µM (active)
COc1ccc(Nc2nc(-c3cccnc3)nc3ccccc23)cn1,,35.5 µM (active)
Cc1ccc(-c2csc(N3CCN(c4cc5c(cc4Cl)nc(-c4ccncc4)n5CCOCCO)CC3)n2)cc1,,50.1 µM (active)
CC(=O)NC12CC3CC(C1)CC(C(=O)N1CCN(C(=O)c4ccco4)CC1)(C3)C2,25.3%,
COc1ccc2[nH]cc(CCN3C(=O)c4ccc(C(=O)O)cc4C3=O)c2c1,8.52% [at 102 µM],
Cc1cccc(NC(=O)CSc2nnc(CNC(=O)c3cccc(C)c3)n2-c2ccccc2)c1,-46.9%,
CCN(CC(=O)Nc1c(F)cccc1F)C(=O)c1cnc(C)cn1,9.59% [at 2.33 µM],
CC1(c2ccc3ccccc3c2)NC(=O)NC1=O (stereo not given),-3.89% [at 102 µM],
CSCCC(NC(=O)c1ccco1)C(=O)NCCc1ccc(F)cc1 (stereo not given),40.1% [at 12.7 µM],
CCOC(=O)N1CCN(C(=O)c2ccc3c(=O)n(CCc4ccc(OC)c(OC)c4)c(=O)[nH]c3c2)CC1,-5.11% [at 102 µM],
CCOC(=O)C1CCN(C(=O)Nc2cccc(OC)c2)CC1,4.16% [at 102 µM],
CCN(CC)CCNC(=O)Cn1ncc2c3ccccc3n(Cc3ccccc3C)c2c1=O,1.56%,
CC(O)CNCCOc1cccc(Oc2ccccc2)c1 (stereo not given),,31.6 µM (active)
CN(C(=O)COC(=O)c1ccc(Br)o1)c1c(N)n(Cc2ccccc2)c(=O)[nH]c1=O,-30.9% [at 0.501 µM],
COc1cc(OC)c(OC)cc1/C=C/c1nc2ccccc2c(=O)n1-c1ccc(Br)c(C)c1,-42.8%,
CCN(c1ccccc1)S(=O)(=O)c1ccc(OCC(=O)N2CCCC2)cc1,12.7% [at 2.33 µM],
CC1CN(C(=O)CN2C(=O)NC(C)(c3ccccc3)C2=O)CC(C)O1 (stereo not given),5.65% [at 2.33 µM],
CCOc1ccc(NC(=O)CN(C)C(=O)CCSc2ccc(F)cc2)cc1OCC,21% [at 12.7 µM],
CC(C)c1cc(C(=O)O)n[nH]1,,44.7 µM (active)

SMILES,"activity, negative = inhibition",Potency
COc1ccccc1CN1CC2(CCN(S(=O)(=O)c3ccccc3)CC2)C1,8.67% [at 12.7 µM],
O=C(CSc1nnc(CNC(=O)c2ccc(F)cc2)o1)Nc1ccc2c(c1)OCO2,26.4% [at 102 µM],
O=C(Cn1cc(SCc2ccccc2)c2ccccc21)N1CCCCC1,-8.44%,
O=C(c1ccc2c(c1)N(Cc1ccccc1F)C(=O)c1ccccc1S2(=O)=O)N1CCOCC1,-32.7%,
O=C(Cc1cccs1)Nc1nnc(SCc2ccc(F)cc2)s1,17.6% [at 102 µM],
Cc1ccc(C)c(OCC(=O)NNC(=O)C2CCC2)c1,-2.65% [at 12.7 µM],
O=C(Cc1cc(=O)[nH][nH]1)N/N=C/c1ccccc1[N+](=O)[O-],9.5% [at 102 µM],
COc1ccc(C(=O)Nc2ccc(-n3nncc3-c3ccccc3)cc2)cc1OC,-28%,
O=C(CSc1nc(Nc2ccc(F)c(F)c2)c2ccccc2n1)c1ccc(Cl)cc1,3.17%,
CN(C)c1ccc(NC(=O)CSc2n[nH]c(-c3ccco3)n2)cc1,,44.7 µM (active)
COc1ccc(CC(NC(C)=O)C(=O)NC2CCN(C(=O)c3ccc(Cl)cc3)CC2)cc1 (stereo not given),-11.3% [at 102 µM],
Cn1c(=O)c2sccc2n(Cc2ccc(Br)cc2)c1=O,4.98% [at 2.33 µM],
CCOc1cc(C2C(C(=O)c3ccco3)=C(O)C(=O)N2Cc2ccccc2)ccc1O (stereo not given),,44.7 µM (active)
Cc1ccc(-c2cc(C(=O)N/N=C/C=C/c3ccco3)c3ccccc3n2)cc1C,,44.7 µM (active)
COc1ccc(-c2nc3ccc(C(=O)NCc4ccc(C)cc4)cc3nc2-c2ccc(OC)cc2)cc1,23.6%,
CCn1c(SCC(=O)Nc2ccc3c(c2)OCCO3)nnc1C(C)C,-11.6% [at 102 µM],
COC(=O)c1cc(NC(=O)c2cnc(SC)nc2-c2ccccc2)cc(C(=O)OC)c1,,inactive
C/C(=N\NC(=S)NCc1ccccc1)C1CCCCC1,,35.5 µM (active)
COc1ccccc1C(=O)N(Cc1ccc(C)o1)C1CCS(=O)(=O)C1 (stereo not given),76.1% [at 102 µM],
COc1ccc(S(=O)(=O)NCc2ccc(C(=O)N(C)Cc3ccco3)cc2)cc1,-7.57% [at 102 µM],
O=C(COC(=O)c1ccccc1Cl)NC1CCCCCCC1,6.1% [at 0.501 µM],
O=C1N/C(=C/c2cccs2)C(=O)N1Cc1ccc(F)cc1,-10.9% [at 102 µM],
Cc1ccccc1NC(=O)Cn1c(=O)n(CCCCC(=O)NCc2ccccc2Cl)c(=O)c2ccccc21,-25.2%,
O=C(Cc1ccccc1)Nc1sc2c(c1C(=O)Nc1ccc(Br)cc1)CCC2,11.7%,
COc1ccc(NC(=O)c2ccc3nc(CCc4ccccc4)oc3c2)c(OC)c1,6.98%,
